Assay results taken from PubChem BioAssay (NCATS).
Inconclusive results are not listed. Active and inactive are the calls of the source. Unless noted, calls follow the shape of the dose curve; as a rule, active = well fitted curve in the direction sought with a large enough effect; inconclusive = small, poorly fitted or top-dose-only effect, or another doubt; inactive = no such curve, though single readings can be large; an effect the other way counts as inactive or inconclusive. Bridge positions count the residues as written; N and C are the ends. Square brackets hold non-standard residues; d marks the D form. Peptide text beside a SMILES is read from it. * marks the point of attachment. Octanoyl(6-Me) = CCC(C)CCCCC(=O)*; Dab = NCC[CH](N)C(=O)O

Assays:
[1] = Cell Viability - NIH 3T3 (AID 541); details: NIH 3T3 cell viability, qHTS; activity change, negative = cytotoxicity: at 92.2 µM (top of the series);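 also: plate controls were DMSO alone for no effect and tamoxifen positive control for full effect; nearly all actives have a fitted effect of over 25% in size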
Outline: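 Luminescent ATP signal (CellTiter-Glo) served as the viability read-out after NIH 3T3 cells were exposed to compounds over a concentration range for 40 hr at 37 °C. Hill-equation modelling of concentration-response data gave AC50.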

[2] = target: Ubiquitin carboxyl-terminal hydrolase 1 (Homo sapiens) (UniProt O94782); test: Inhibitors of USP1/UAF1: Pilot qHTS (AID 504865); also: nearly all actives have a fitted effect of over 35% in size; also: potency is read from the fitted curve at half-maximal effect
Outline: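 In 50mM HEPES pH 7.8 containing 0.5mM EDTA, 1mM TCEP, 0.1 mg/ml BSA and 0.01% Tween-20, 1nM USP1/UAF1 is exposed to compound for 15 min, then Ub-Rho (150nM final) is added and fluorescence is read over time.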

[3] = system: AA1029; test: qHTS profiling for inhibitors of Plasmodium falciparum proliferation (AID 504749); also: nearly all actives have a fitted effect of over 60% in size; also: potency is read from the fitted curve at half-maximal effect; details: P. falciparum in erythrocytes, SYBR Green DNA, 72 h; series mostly up to 28.7 µM
Outline: (§1)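 Infected RBCs, 0.3% parasitemia/2.5% Hct final; cpd 72 h, 37 C, 5% CO2; lysis buffer with saponin/triton/SYBR Green I, o/n RT dark; FI 485/535; norm. to artemisinin (0.29 uM) and DMSO.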

[4] = system: ATS189; test: as above; details: P. falciparum in erythrocytes, SYBR Green DNA, 72 h; series mostly up to 28.7 µM
Outline: as §1

[5] = system: ATS95; test: as above; details: P. falciparum in erythrocytes, SYBR Green DNA, 72 h; series mostly up to 28.7 µM
Outline: as §1

[6] = system: CP192; test: as above; details: P. falciparum in erythrocytes, SYBR Green DNA, 72 h; series mostly up to 28.7 µM
Outline: as §1

[7] = system: CP211; test: as above; details: P. falciparum in erythrocytes, SYBR Green DNA, 72 h; series mostly up to 28.7 µM
Outline: as §1

[8] = system: CP215; test: as above; details: P. falciparum in erythrocytes, SYBR Green DNA, 72 h; series mostly up to 28.7 µM
Outline: as §1

[9] = system: CP238; test: as above; details: P. falciparum in erythrocytes, SYBR Green DNA, 72 h; series mostly up to 28.7 µM
Outline: as §1

[10] = system: CP266; test: as above; details: P. falciparum in erythrocytes, SYBR Green DNA, 72 h; series mostly up to 28.7 µM
Outline: as §1

[11] = system: CP269; test: as above; details: P. falciparum in erythrocytes, SYBR Green DNA, 72 h; series mostly up to 28.7 µM
Outline: as §1

[12] = system: CP286; test: as above; details: P. falciparum in erythrocytes, SYBR Green DNA, 72 h; series mostly up to 28.7 µM
Outline: as §1

[13] = system: CP305; test: as above; details: P. falciparum in erythrocytes, SYBR Green DNA, 72 h; series mostly up to 28.7 µM
Outline: as §1

[14] = system: CP315; test: as above; details: P. falciparum in erythrocytes, SYBR Green DNA, 72 h; series mostly up to 28.7 µM
Outline: as §1

[15] = system: CP329; test: as above; details: P. falciparum in erythrocytes, SYBR Green DNA, 72 h; series mostly up to 28.7 µM
Outline: as §1

[16] = system: CP335; test: as above; details: P. falciparum in erythrocytes, SYBR Green DNA, 72 h; series mostly up to 28.7 µM
Outline: as §1

[17] = system: DIV30; test: as above; details: P. falciparum in erythrocytes, SYBR Green DNA, 72 h; series mostly up to 28.7 µM
Outline: as §1

[18] = system: PC15; test: as above; details: P. falciparum in erythrocytes, SYBR Green DNA, 72 h; series mostly up to 28.7 µM
Outline: as §1

[19] = system: W2; test: as above; details: P. falciparum in erythrocytes, SYBR Green DNA, 72 h; series mostly up to 28.7 µM
Outline: as §1

[20] = qHTS assay for small molecule agonists of the antioxidant response element (ARE) signaling pathway measured by Nrf2-dependant transcriptional activity - cell viability counter screen (AID 720653; active = well fitted curve in the direction sought with a large enough effect in the repeat runs; an effect the other way counts as inactive or inconclusive; also: % is scaled to controls: 0 for no effect and ±100 for the full control effect); details: ARE-bla HepG2 viability, CellTiter-Glo ATP luminescence, 16 h; max response: stronger effect = lower value
Outline: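 Cytotoxicity counter screen: intracellular ATP quantified by CellTiter-Glo luminescence in the same ARE-bla HepG2 plates, after 16 h compound exposure and a 2 h beta-lactamase substrate step.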

Chain of Ubiquitin carboxyl-terminal hydrolase 1 (Homo sapiens) (O94782 whole entry, looked up): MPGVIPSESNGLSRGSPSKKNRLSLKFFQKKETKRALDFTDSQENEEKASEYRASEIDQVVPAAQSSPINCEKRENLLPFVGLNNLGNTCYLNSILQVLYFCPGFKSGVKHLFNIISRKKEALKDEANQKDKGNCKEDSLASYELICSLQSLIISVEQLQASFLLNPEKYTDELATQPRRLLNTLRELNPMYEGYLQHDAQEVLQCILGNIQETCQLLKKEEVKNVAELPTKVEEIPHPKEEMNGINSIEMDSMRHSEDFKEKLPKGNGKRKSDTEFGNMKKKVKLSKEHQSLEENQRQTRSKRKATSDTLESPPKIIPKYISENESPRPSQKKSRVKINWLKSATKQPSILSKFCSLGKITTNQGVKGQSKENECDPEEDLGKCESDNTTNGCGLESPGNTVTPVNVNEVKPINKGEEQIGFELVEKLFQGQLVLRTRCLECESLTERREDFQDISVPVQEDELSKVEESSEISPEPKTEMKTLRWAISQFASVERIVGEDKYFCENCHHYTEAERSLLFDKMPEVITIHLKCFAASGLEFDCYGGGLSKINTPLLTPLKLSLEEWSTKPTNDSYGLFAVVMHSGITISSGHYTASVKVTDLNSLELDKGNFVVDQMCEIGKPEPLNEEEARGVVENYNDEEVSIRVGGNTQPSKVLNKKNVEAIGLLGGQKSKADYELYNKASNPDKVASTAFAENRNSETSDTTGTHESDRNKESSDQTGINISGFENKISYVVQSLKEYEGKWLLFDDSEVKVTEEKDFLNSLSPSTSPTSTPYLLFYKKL

O=C1CCc2ccccc2O1
inactive: Potency [1]

CC1CCC(C(C)C)C(OC(=O)c2ccccc2O)C1 (stereo unspecified)
inactive: Potency [2] | Potency [3] | Potency [4] | Potency [5] | Potency [6] | Potency [7] | Potency [8] | Potency [9] | Potency [10] | Potency [11] | Potency [12] | Potency [13] | Potency [14] | Potency [15] | Potency [16] | Potency [17] | Potency [18] | Potency [19]

CCC(=O)O[C@@H](OP(=O)(CCCCc1ccccc1)CC(=O)N1C[C@H](C2CCCCC2)C[C@H]1C(=O)O)C(C)C (stereo partly specified)
inactive: Potency [2] | Potency [3] | Potency [4] | Potency [5] | Potency [6] | Potency [7] | Potency [8] | Potency [9] | Potency [10] | Potency [11] | Potency [12] | Potency [13] | Potency [14] | Potency [15] | Potency [16] | Potency [17] | Potency [18]

CC(=O)O[C@@]12CO[C@@H]1C[C@H](O)[C@@]1(C)C(=O)[C@H](O)C3=C(C)[C@@H](OC(=O)C(O)[C@@H](NC(=O)OC(C)(C)C)c4ccccc4)C[C@@](O)([C@@H](OC(=O)c4ccccc4)[C@H]21)C3(C)C (stereo partly specified)
active: Potency [3] 44.7 nM | Potency [4] 35.5 nM | Potency [5] 35.5 nM | Potency [6] 26.9 nM | Potency [7] 42.6 nM | Potency [8] 67.5 nM | Potency [9] 28.2 nM | Potency [11] 42.6 nM | Potency [12] 17.8 nM | Potency [13] 42.6 nM | Potency [14] 33.8 nM | Potency [15] 33.8 nM | Potency [16] 21.3 nM | Potency [17] 53.6 nM | Potency [18] 5620 nM | Potency [19] 15.1 nM
inactive: Potency [2]

Nc1nc(Cl)nc2c1ncn2C1CC(O)C(CO)O1 (stereo unspecified)
inactive: Potency [6] | Potency [7] | Potency [8] | Potency [10] | Potency [11] | Potency [13] | Potency [14] | Potency [15] | Potency [16] | Potency [17] | Potency [19]

CCC(C)CCCCC(=O)NC(CCN)C(=O)NC(C(=O)NC(CCN)C(=O)NC1CCNC(=O)C(C(C)O)NC(=O)C(CCN)NC(=O)C(CCN)NC(=O)C(CC(C)C)NC(=O)C(Cc2ccccc2)NC(=O)C(CCN)NC1=O)C(C)O (stereo unspecified) ({Octanoyl(6-Me)}-[Dab]T[Dab][Dab][Dab]FL[Dab][Dab]T; lactam 4-C; configuration not given here)
inactive: Potency [3] | Potency [4] | Potency [5] | Potency [6] | Potency [7] | Potency [8] | Potency [9] | Potency [10] | Potency [11] | Potency [12] | Potency [13] | Potency [14] | Potency [15] | Potency [16] | Potency [17] | Potency [18] | Potency [19]
active: Potency [2] 50100 nM

CO/N=C(/C(=O)N[C@@H]1C(=O)N2C(C(=O)O)=CCS[C@H]12)c1csc(N)n1
inactive: Potency [3] | Potency [4] | Potency [5] | Potency [6] | Potency [7] | Potency [8] | Potency [9] | Potency [10] | Potency [11] | Potency [12] | Potency [13] | Potency [14] | Potency [15] | Potency [16] | Potency [17] | Potency [18] | Potency [19]

O[C@@H]([C@H](O)[C@@H](O)CBr)[C@@H](O)CBr
inactive: max response [20] 2.11%

COc1cc(/C=C/C(=O)N2CCC=CC2=O)cc(OC)c1OC
inactive: Potency [2]

Cc1cc(CC(C)CC(C)(C)C)n(O)c(=O)c1 (stereo unspecified)
active: Potency [3] 3160 nM | Potency [4] 3160 nM | Potency [5] 3160 nM | Potency [6] 2390 nM | Potency [7] 3380 nM | Potency [8] 2130 nM | Potency [9] 2510 nM | Potency [10] 3790 nM | Potency [11] 3380 nM | Potency [12] 2820 nM | Potency [13] 2390 nM | Potency [14] 3380 nM | Potency [15] 1900 nM | Potency [16] 1690 nM | Potency [17] 3790 nM | Potency [18] 5010 nM | Potency [19] 2130 nM

CC1(C)S[C@@H]2[C@H](NC(=O)COc3ccccc3)C(=O)N2[C@H]1C(=O)O
inactive: Potency [2] | Potency [3] | Potency [4] | Potency [5] | Potency [6] | Potency [7] | Potency [8] | Potency [9] | Potency [10] | Potency [11] | Potency [12] | Potency [13] | Potency [14] | Potency [15] | Potency [16] | Potency [17] | Potency [18] | Potency [19]
